SMILES strings stand for the structures. Inconclusive results are not listed. A call without a number means that no potency is given here. Calls of active or inactive are those of the source. Calls follow the shape of the dose curve; as a rule, active = well fitted cell-killing curve with a large enough effect; inconclusive = small, poorly fitted or top-dose-only effect, or effect the other way; inactive = no such curve, though single readings can be large or run the other way.
Potency is read from the fitted curve at half-maximal effect.

The nature of the assay: Viability qHTS for spleen associated tyrosine kinase inhibitor (SYKi) naive MV4-11 cells (AID 1963823). Also: nearly all actives have a fitted effect of over 40% in size. To be noted: MV4-11 AML viability, CellTiter-Glo luminescence, 72 h; series mostly up to 45 µM. The source says:
Department of Medicine, Hematology/Oncology
University Hospital Frankfurt, Germany.
Trials have shown promising clinical activity of the selective SYK inhibitor entospletinib in patients with high expressing HOXA9/MEIS1 acute leukemias. As the development of resistance mechanisms is a common problem in the use of targeted drugs, we performed a chemical library screen to identify drug sensitivities in SYK inhibitor resistant AML cells. […] Glucocorticoids are potent immunosuppressants which work in part by inhibiting the transcription of cytokine genes.
Described herein is a viability screen to look for activity in the SYK inhibitor naive cell line against four NCATS compound libraries (MIPE 5.0, NPC, NPACT, and Kinase) totaling 11372 compounds. Active hits were reacquired for confirmation and further secondary assay testing.
SEQUENCE No. (e.g., 1, 2, 3, etc.); […] (e.g., Cells, Incubation, Reagent, etc.); VALUE; DESCRIPTION.
1; Media; 2uL; white, solid-bottom Corning assay plate.
2; Compounds; 23nL; Echo acoustic dispenser.
3; Cell; 5uL; 500 cells per well.
4: Incubation; 72hr; 37 C, 5% CO2, 95% humidity.
5; Reagent; 3uL; CellTiter-Glo reagent (Promega).
6; Incubation; 10min; room temperature.
7; Detection; Luminescence; ViewLux plate reader (PerkinElmer).
NOTES (numbers refer to Sequence numbers above
1. Quantitative high-throughput screening (qHTS) of small molecule compounds was conducted on naive SYKi MV4-11 cell line.
2. Twenty-three nanoliter of small molecule compounds were added to each assay plates using the Echo acoustic dispenser (Beckman Coulter).
3. Cells were seeded into the assay plates at a final density of 500 cells in 5uL of media per well using the Multi-drop Combi dispenser.
4. Plates were covered with stainless steel gasketed lids and incubated for 72 hours at standard cell culture conditions.
5. Viability was assessed by adding 3uL of CellTiter-Glo detection reagent (Promega).
6. Plates were covered with gasket lids and incubated for 10 minutes at room temperature.
7. Luminescence was measured on a ViewLux plate reader (PerkinElmer).
(In general: Quantitative high-throughput screening tests each substance at several concentrations.)
With `CC(=O)N[C@@H](Cc1ccc(O)cc1)C(=O)O`, the Potency entry is “inactive”.

On to `CC(NC(=O)c1ccccc1N)C(=O)O` (stereo not given), for which the Potency entry is “inactive”.

Regarding `CCN(CC)CCOC(=O)C1(C2CCCCC2)CCCCC1`, the Potency result was “inactive”.

`CN1CCCC(n2nc(Cc3ccc(Cl)cc3)c3ccccc3c2=O)CC1` (stereo not given): the Potency is 10.6 µM (active).

For the compound `N#Cc1ccc2ncnc(NCCc3ccccc3)c2c1`, the Potency is 8.2 µM (active).

As to `Cc1[nH]cnc1CN1CCN(C(=O)N[C@@H](CC(C)C)C(=O)O)[C@@H](Cc2ccccc2)C1=O`, the Potency entry is “inactive”.

Turning to `COc1ccccc1CC(C(=O)O)N(C)C(=O)c1ccccc1` (stereo not given), the Potency result was “inactive”.

For `COc1cc(C2Oc3c(OC)cc(/C=C/C(=O)OC4CC(O)(C(=O)O)CC(O)C4O)cc3C2CO)ccc1O` (stereo not given), the Potency entry is “inactive”.

Consider `CC(=O)OC1CC(C)(C(=O)O)CC2C3=CC(=O)C4C5(C)CCC(OC6OC(C(=O)O)C(O)C(O)C6OC6OC(C(=O)O)C(O)C(O)C6O)C(C)(C)C5CCC4(C)C3(C)CCC12C` (stereo not given), for which the viability (% of control) was 70.5% [at 9.25 µM] (inactive).

As for `CCOCCn1c(C2CCN(CCc3ccc(C(C)(C)C(=O)O)cc3)CC2)nc2ccccc21`, the Potency entry was “inactive”.

`C=C1C(=O)O[C@@H]2[C@H]1[C@H](O)C[C@]1(C)[C@@H](O)CC=C(C)[C@@H]21`: the Potency was 9.2 µM (active).

On to `CCc1c(-c2ccccc2C)nc2c(C#N)c[nH]n2c1=O`, for which the Potency entry was “inactive”.

`N[C@@H](CC(=O)N1CCn2c(nnc2C(F)(F)F)C1)Cc1[nH]nc2c(F)c(F)ccc12`: the Potency entry was “inactive”.

As for `CCCc1ccc(OCC(=O)N2CCN(C(=O)COc3ccc(CCC)cc3OC)CC2)c(OC)c1`, the Potency result was “inactive”.

For `CC[C@H](C)[C@H](NC(=O)[C@H]([C@@H](C)CC)N(C)C(C)=O)C(=O)N[C@H](C(=O)N[C@@H](CC(C)C)C(=O)[C@@]1(C)CO1)[C@@H](C)O`, the Potency is 0.0058 µM (active).

Consider `O=C(c1cc2c(cc1F)OC(c1ccc(F)cc1)(c1ccc(Cl)cc1Cl)O2)N1CCOCC1` (stereo not given), for which the Potency result is “inactive”.

`COc1cc(C(=O)NCc2ccc(OCCN(C)C)cc2)cc(OC)c1OC`: the Potency result is “inactive”.

`CC(O)C(O)/C=C/C=C/C(=O)O[C@@H]1C=C2COC(=O)[C@]2(O)[C@@]2(C)CCCC(C)(C)C12` (stereo not given in full): the Potency result is “inactive”.

On to `CCCCOCCOC(=O)c1cccnc1`, for which the Potency result was “inactive”.

On to `Cc1cccn2c(=O)c(-c3nnn[nH]3)cnc12`, for which the Potency entry is “inactive”.

With `C/C=C/C=C/C=C/C(=O)OC1C=C2C(O)OC(=O)[C@]2(O)[C@@]2(C)CCCC(C)(C)[C@H]12` (stereo not given in full), the Potency is 6.32 µM (active).

Turning to `CCOc1ccc(Cc2cc([C@@H]3O[C@H](CO)[C@@H](O)[C@H](O)[C@H]3O)ccc2Cl)cc1`, the Potency result is “inactive”.

With `Cn1nnc2c(C(N)=O)ncn2c1=O`, the Potency result is “inactive”.

Consider `CCN1CCN(c2cc(-c3ccc(F)cc3)c3c(n2)CCCCCC3)CC1`, for which the Potency result is “inactive”.

With `CCN(CC)CCNC(=O)c1cc(Cl)c(N)cc1OC`, the Potency result is “inactive”.

For `O=C(Nc1ncc(SCCN2CCCC2)s1)[C@]1(c2ccc(S(=O)(=O)C3CC3)cc2)C[C@H]1C1CCCCC1`, the Potency was 7.42 µM (active).

On to `C=CC(=O)N1CCCC(n2nc(-c3ccc(Oc4ccccc4)cc3)c3c(N)ncnc32)C1` (stereo not given), for which the Potency is 0.58 µM (active).

As to `O=C(O)CN1C(=O)c2cccc3cccc(c23)C1=O`, the Potency result was “inactive”.

Consider `O=C(c1ccccc1)C(O)c1ccccc1` (stereo not given), for which the Potency entry was “inactive”.

`CC(C)(NS(=O)(=O)c1ccc2c(Cl)cnc(N=C(N)N)c2c1)C(=O)O`: the Potency entry is “inactive”.

Consider `Nc1ncnc2c1c(-c1cccc(OCc3ccccc3)c1)cn2C1CC(CN2CCCC2)C1` (stereo not given), for which the Potency was 0.517 µM (active).

As to `COc1cc(O[C@@H]2O[C@H](CO[C@H]3OC[C@](O)(CO)[C@H]3O)[C@@H](O)[C@H](O)[C@H]2O)cc(OC)c1O`, the Potency result is “inactive”.

Consider `C[C@@H](O)[C@H]1C(=O)N2C(C(=O)O)=C(S[C@@H]3CN[C@H](C(=O)N(C)C)C3)[C@H](C)[C@H]12`, for which the Potency entry was “inactive”.

For `COC(=O)c1cc(OC)cc(OC)c1C(=O)c1c(OC)cc2c(c1O)C1CCCC(C)(O2)O1` (stereo not given), the Potency entry was “inactive”.

For the compound `O=C(O)CCC(=O)OC[C@@H](NC(=O)C(Cl)Cl)[C@H](O)c1ccc([N+](=O)[O-])cc1`, the Potency entry was “inactive”.

For the compound `COC(=O)c1ccccc1O[C@@H]1O[C@H](CO)[C@@H](O)[C@H](O)[C@H]1O[C@@H]1O[C@@H](C)[C@H](O)[C@@H](O)[C@H]1O`, the Potency entry was “inactive”.

On to `CC(O)C(=O)O` (stereo not given), for which the Potency result is “inactive”.

With `COc1ccc(-c2nc(N3CCOCC3)c3sc(CN(C)c4ncc(C(=O)NO)cn4)cc3n2)cn1`, the Potency was 0.0148 µM (active).

With `C=C1C(=O)O[C@@H]2/C=C(\CO)CC/C=C(/C=O)C[C@H](O)[C@@H]12`, the Potency was 4.11 µM (active).

Consider `COCCOc1nc(-c2ccc(Cl)c(Cl)c2)n(-c2ccc(NC(=O)CCl)cc2)n1`, for which the Potency was 2.31 µM (active).
